Screening results: PubChem, National Center for Advancing Translational Sciences (NCATS)
RORgamma inh: blocks mouse ROR gamma transcriptional activity | P51450 | Drosophila S2 Gal4-RORgamma UAS-luciferase reporter, 20 h | Potency, µM (titrated, usually from 53.6 µM), most hits filed as inhibitors | 310,000 tested, 5.4% active | AID 2551; also: nearly all actives have a fitted effect of over 60% in size
Target sequence (P51450 whole entry, looked up, the tested form may be a part): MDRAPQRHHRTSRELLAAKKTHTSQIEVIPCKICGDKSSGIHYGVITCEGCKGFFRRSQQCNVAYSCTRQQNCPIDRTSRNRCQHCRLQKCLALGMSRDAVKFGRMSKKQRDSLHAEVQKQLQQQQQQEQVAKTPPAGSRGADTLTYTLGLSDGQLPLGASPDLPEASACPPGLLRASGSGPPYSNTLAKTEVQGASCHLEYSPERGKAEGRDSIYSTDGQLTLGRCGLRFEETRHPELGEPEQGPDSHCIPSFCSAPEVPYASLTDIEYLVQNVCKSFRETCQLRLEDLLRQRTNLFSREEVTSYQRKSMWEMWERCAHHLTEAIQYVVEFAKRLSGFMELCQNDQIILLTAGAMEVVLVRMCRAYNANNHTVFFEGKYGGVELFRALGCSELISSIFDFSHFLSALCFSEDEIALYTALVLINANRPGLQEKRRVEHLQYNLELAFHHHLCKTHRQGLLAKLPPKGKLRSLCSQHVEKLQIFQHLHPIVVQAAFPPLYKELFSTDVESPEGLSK
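Luminescence from a UAS-regulated Photinus luciferase reporter in stably transfected Drosophila Schneider cells is measured; decreased signal marks ROR gamma inhibition. Fusion expression is induced by 700 uM copper sulfate for 20 hr.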
S2 tox: cell viability loss in ATXN counter-screen | S2 cells (HEK-293 line with an ATXN2-luciferase reporter) viability, CellTiter-Fluor protease fluorescence, 24 h | Potency, µM (top dose mostly 56.7 µM), usual class: cytotoxic | 400,000 tested, 0.49% active | AID 651635; also: nearly all actives have a fitted effect of over 40% in size
HepG2 viability: kills HepG2 cells in TGF-b inhibitor counter-screen; HepG2 CAGA-GFP viability, ATP luminescence, 18 h; Potency, µM (series often up to 46.1 µM), actives largely listed as cytotoxic; 410,000 tested, 0.76% active; AID 588856
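HepG2 CAGA-GFP cells (1000/well, DMEM with 1% FBS) received compound, then TGF-beta at 500 pg/mL final, and were incubated 18 hours at 37 degrees C. Viability was read by CellTiter-Glo luminescence. Media-only wells were set as complete cell-killing and DMSO as no toxicity.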
Gal4-VP16 FLuc: counter-screen for ROR gamma inhibitors: Gal4-VP16 reporter | Potency, µM (series often up to 53.6 µM), actives largely listed as inhibitors | Drosophila S2 Gal4-VP16 UAS-luciferase, luminescence, 20 h | 310,000 tested, 3.5% active;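 also: Gal4-VP16 expression switched on by copper sulfate through the metallothionein promoter; nearly all actives have a fitted effect of over 50% in size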
ATXN2 expr inh: reduces ATXN2 reporter expression in HEK-293 cells; AID 1745845; Potency, µM (highest dose often 57 µM), usual class: inhibitors; HEK-293 ATXN2-luciferase reporter, luminescence, 24 h; 360,000 tested, 0.72% active; also: nearly all actives have a fitted effect of over 55% in size
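qHTS (up to 57 uM final) was run with 24 h compound exposure of reporter cells at 37 °C. Each well was multiplexed: SteadyGlo luminescence measured ATXN2-luciferase expression after a fluorogenic Gly-Phe-AFC viability readout (25 uM final).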
TGFb SMAD3 inh: inhibitors of TGF-b signaling; HepG2 CAGA-GFP TGF-b/SMAD3 reporter, GFP fluorescence, 18 h; TGF-beta stimulated, 500 pg/mL final; Potency, µM (series often up to 46.1 µM), actives largely listed as inhibitors; 410,000 tested, 1.2% active; also: nearly all actives have a fitted effect of over 65% in size
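GFP signal (ex488/em500-530) from TGF-beta-stimulated HEPG2 CAGA-GFP cells, 500 pg/mL final, 18 h at 37 degrees C in DMEM plus 1% FBS, normalized to unstimulated and DMSO-stimulated controls.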
A number is an active result; – = inactive; ? = inconclusive; · = no result given; [ ] = dose if it differs, or a comment. Only some compounds are listed: those with a hit (about 6.3% of all), similar ones and a draw of the others. Calls follow the shape of the dose curve; as a rule, active = well fitted curve in the direction sought with a large enough effect; inconclusive = small, poorly fitted or top-dose-only effect, or another doubt; inactive = no such curve, though single readings can be large; an effect the other way counts as inactive or inconclusive.

SMILES	RORgamma inh	S2 tox	HepG2 viability	Gal4-VP16 FLuc	ATXN2 expr inh	TGFb SMAD3 inh
Cc1cnc(NC(=O)c2cc3c(C)nn(Cc4ccccc4Cl)c3s2)s1	3.5µM	–	–	4.5µM	–	–
Cc1ccc(S(=O)(=O)N(C)C[C@@H]2OCc3cnnn3CCCC(=O)N([C@H](C)CO)C[C@H]2C)cc1	·	–	–	·	–	–
O=C(Nc1cccc(OC(F)(F)F)c1)C1Cc2c(-c3ccc4c(c3)OCO4)ccnc2O1 (configuration not stated)	·	·	–	·	?	?
O=C(NCc1ccc(F)cc1)C(c1ccccc1)c1ccccc1	–	?	–	–	–	–
c1ccc(-c2nccc(-c3ccco3)n2)nc1	13µM	–	–	–	–	–
CC(=NNC(=S)N1CCCCC1)c1cccc(C)n1	·	?	–	·	?	0.35µM
CC(C)c1ccccc1NCC(=O)N1CCN(Cc2ccccc2)CC1	–	–	–	–	–	–
CC(C)c1ccccc1-n1c(-c2cccnc2)n[nH]c1=S	?	–	–	–	–	–
Cc1ccc(NC(=O)COc2ccccc2C(=O)Nc2ccccc2)cc1	·	·	–	·	·	–
O=C(O)c1cccc(NC(=O)c2ccc(N3C(=O)c4ccc(C(=O)Nc5cccc(C(=O)O)c5)cc4C3=O)cc2)c1	–	–	–	–	–	–
CCN=c1scc(-c2cccs2)n1/N=C/c1cc(OC)ccc1O	–[10 µM]	–	–	–	–	12.6µM
CCN(c1ccccc1)S(=O)(=O)c1ccc(C(=O)Nc2nnc(CSC)o2)cc1	0.35µM	?	–	0.89µM	·	–
O=C(CNC(=O)Cc1ccccc1)NCc1cccc(C(F)(F)F)c1	–	–	–	–	–	–
NNC(=O)c1sc2cc(C(F)(F)F)cnc2c1-c1cccs1	10µM	–	–	?	?	–
CCC1(c2ccccc2)NC(=S)N(c2ccc(C)cc2)N1 (configuration not stated)	5µM	–	–	?	–	–
CC(C)C[C@H](NC(=O)c1nc[nH]c1C(=O)NCCCCCNC(=O)OC(C)(C)C)C(=O)OC(C)(C)C	3.2µM	·	–	7.1µM	?	?
CCn1c(NC(=O)c2cccc(Cn3cc(Cl)cn3)c2)nc2ccccc21	2.8µM	?	–	2µM	–	?
Cc1cccc(C2=NN(c3ccccc3)[C@H](CO)[C@H]2c2ccc(F)cc2)c1	–	·	–	–	–	20µM
CCOC(=O)c1ccc(N2C(=O)c3n[nH]c(C)c3C2c2ccc(OCC)cc2)cc1 (configuration not stated)	·	?	–	·	?	11µM
O=C(CS(=O)c1ccccc1[N+](=O)[O-])Oc1ccc(Br)cc1 (configuration not stated)	–	–	–	–	–	–
COC(=O)CN=Cc1c(C)[nH]n(-c2ccccc2)c1=O	–	–	–	–	·	–
CC1CCN(c2ccc(NC(=S)NC(=O)c3ccc(-c4cccc([N+](=O)[O-])c4)o3)cc2)CC1	1.6µM	–	–	7.1µM	–	–
COc1ccccc1CNc1nc(NCc2cccc(OC)c2OC)c2sccc2n1	·	?	–	·	32µM	?
Cc1cccc(CSc2ncc(Cl)c(C(=O)Nc3nc4ccc(F)cc4s3)n2)c1	·	–	–	·	–	–
CCCC(=O)Nc1ccc(C2C(=O)c3ccccc3C2=O)cc1	11.2µM	–	–	11.2µM	?	–
SMILES	RORgamma inh	S2 tox	HepG2 viability	Gal4-VP16 FLuc	ATXN2 expr inh	TGFb SMAD3 inh
Cc1cc(C(=O)NCC2CCC3(CCN(Cc4ccccc4C)CC3)O2)n(C)n1 (configuration not stated)	·	–	·	·	·	·
CCCCN1CN(Cc2ccco2)CNC1=S	12.6µM	–	–	?	–	–
O=C1C2CCCCN2C(=O)N1CCCN1CCN(c2ccc(F)cc2)CC1 (configuration not stated)	–	–	–	–	–	–
O=C(Nc1ccc(CN2CCOCC2)cc1)c1ccc(-c2ccc(Br)cc2)o1	–	?	10µM	–	?	?
CCC1Oc2ccc(C)cc2N(CC(=O)NC2CCCCC2)C1=O (configuration not stated)	–	–	–	–	–	–
CC(=O)NC(=S)Nc1ccc(-c2nc3ccc(C)cc3s2)cc1	0.5µM	?	–	1.8µM	–	–
CC(C)CC1=NN(C(=O)c2ccncc2)C(O)(C(F)(F)F)C1 (configuration not stated)	–	–	–	?	–	–
Fc1ccc(NC(=S)Nc2ccc(Cl)cc2Cl)cc1	?	–	–	–	–[11.3 µM]	–
O=C1c2ccccc2-[n+]2ccc3c([nH]c4ccccc43)c21	·	·	·	·	2.7µM	·
O=C(OCc1cc(=O)n2ccsc2n1)C1(c2ccccc2)CC1	·	–	–	·	·	–
O=C(NN=Cc1cccc2ccccc12)C(=O)NN=Cc1cccc2ccccc12	·	–	–	·	–	–
O=S(=O)(NC(=S)NC1CCCCC1)c1ccccc1	4.5µM	–	–	?	–	–
O=C(NC1C2CC3CC(C2)CC1C3)C1CC1 (configuration not stated)	–	–	–	–	–	–
COc1cc([N+](=O)[O-])cc(/C=N/NC(=O)C(O)(c2ccccc2)c2ccccc2)c1O	0.355µM	–	–	0.891µM	–	–
CCOC(=O)C(C)CC(C)C(=O)N1CCOCCOCCN(C(=O)C(C)CC(C)C(=O)OCC)CCOCC1 (configuration not stated)	–	–	–	–	–	–
Cn1ncc2c(NCc3cccc(Cl)c3)ncnc21	·	–	–	·	–	–
CC(=O)c1cccc(NC(=O)CC2S/C(=N/N=C3CCCCCC3)NC2=O)c1 (configuration not stated)	10µM	–	–	–	–	–
C/C(=N\NC(=O)c1ccccc1)c1ccc2c(c1)OCO2	–	?	–	?	–	–
O=C(NCc1ccccc1Cl)c1csc(COCCO)n1	·	–	–	·	–	–
O=C(Nc1nccs1)c1ccc(Cl)c([N+](=O)[O-])c1	6.31µM	?	–	4.47µM	–	?
CCOCCCNc1nc(=S)[nH]c2cc(OC)c(OC)cc12	?	–	–	–	–	?
CCOC(=O)C1=CCN(S(=O)(=O)c2ccc(Br)cc2)C1c1cccc(C)c1 (configuration not stated)	·	–	–	·	–	?
O=C(Nc1ccccn1)C1CCN(C(=O)c2ccc(Cl)cc2)CC1	·	–	–	·	·	–
CCOc1ccc(NC(=O)CC2S/C(=N/N=C3CCCCCC3)NC2=O)cc1 (configuration not stated)	20µM	–	–	11µM	–	–
COc1cc2c(NC3CCN(C)CC3)nc(N3CCCCC3)nc2cc1OCCOCCN(C)C	·	·	–	·	·	–
CC(=O)Nc1ccc(Nc2nc(C)c([N+](=O)[O-])c(Nc3ccccc3)n2)cc1	?	?	–	12.6µM	?	–
CC(=O)c1ccccc1C(=O)NCC1Cc2cccc(-c3cccnc3)c2O1 (configuration not stated)	·	–	·	·	·	·
